The values that follow come from publication PMC5540273 (PLoS ONE, 2017).
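Note: KINOMEscan kinase panel screen.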

The experiment deals with ACVR1. The note with it: concentration: 1 μM, replicates: in singlicate; n = 1.
For the compound `CCCCc1nn2ncccc2c1-c1ccnc(NC2CC2)n1` [GW684374], the “%Inh” value is on record as 2%. Regarding `COC(=O)C(NC(=O)NC1CCN(c2ccnc(Nc3ccc(F)cc3)n2)C1)c1ccccc1` (stereo not shown) [GSK1379712], the “%Inh” value came to 4%.

Turning to `O=c1cc(N2CCOCC2)nc2n(Cc3ccccc3F)ccn12` [GSK2297428], the “%Inh” value came out at 0%. In the case of `COc1cc2ncnc(Nc3cccc(Br)c3)c2cc1OC.Cl` [GI230329], the “%Inh” value was found to be 0%. The result for `CS(=O)(=O)Cc1ccc(Nc2nccc(-c3c(-c4cccc(NC(=O)C5CCCCC5)c4)nn4ncccc34)n2)cc1` [GSK350559] reads 18%; that for `Cc1cnc(N)c(/C=C/c2cncc(C(=O)NCCc3ccc(Cl)cc3Cl)c2)c1.Cl` [GSK190937], 0%; that for `CS(=O)(=O)CCNCc1nc(-c2ccc3ncnc(Nc4ccc5c(cnn5Cc5ccccc5)c4)c3c2)cs1.Cl.Cl` [GW569716], 1%. The result for `CC[C@@H]1CO[C@H](C(=O)Nc2ccccc2)CN1c1cc(-c2ccc3c(N)n[nH]c3c2)nc(NC)n1` [GSK2376236] reads 0%; that for `CC(=O)c1c(C)c2cnc(Nc3ccc(N4CCNCC4)cn3)nc2n(C2CCCC2)c1=O`, 0%. On to `COc1ccc(-c2coc3ccc(-c4nnc(C)o4)cc23)cc1`, for which the “%Inh” value is recorded as 0%. In the case of `Cc1c(Cn2c(C)c(C)n3c(=O)cc(N4CCOCC4)nc23)cccc1C(F)(F)F` [GSK2328680] it was 0%; in that of `CNc1cc(-c2ccc3c(N)n[nH]c3c2)nc(N)n1` [GSK2224810], 29%. The result for `Cc1ccc(NC(=O)c2ccc(Cl)cc2)cc1-c1ccc(C(=O)Nc2ccncc2)cc1` [GSK1398467] reads 7%; that for `CCn1c(-c2ccccc2)nc2cnccc21` [SB-733416], 23%; that for `CN1c2ccc(-c3ccc(C(N)=O)cc3)cc2-c2[nH]ncc2S1(=O)=O`, 0%. The result for `CS(=O)(=O)CCNCc1nc(-c2ccc3ncnc(Nc4ccc(OCc5ccccc5)c(Cl)c4)c3c2)cs1.Cl` [GW582764] reads 0%; that for `COC(=O)c1cccc(NC(=O)NC2CCN(c3ccnc(Nc4ccc(OC)cc4)n3)C2)c1` (stereo not shown) [GSK1379746], 41%.

As for `NS(=O)(=O)c1cccc(N/C=C2\C(=O)Nc3ccc(S(=O)(=O)Cc4c(Cl)cccc4Cl)cc32)c1` [GSK398099], the “%Inh” value is reported as 0%. For the compound `CC(=O)c1cccc(NC(=O)NC2CCN(c3ccnc(Nc4ccc(F)cc4)n3)C2)c1` (stereo not shown) [GSK1379710], the “%Inh” value stood at 0%. Regarding `O=C1NC(=O)C(c2ccc(Cl)cc2)=C1Nc1cccc(Cl)c1` [SB-317651], the “%Inh” value amounted to 0%. As to `Cc1ccc(-c2nc(Nc3ccncc3)c3ccccc3n2)s1` [GSK189015], the “%Inh” value was 34%. For the compound `Cn1cnc2c(N)ncnc21` [SKF-97623], the “%Inh” value is given as 0%.

As for `CNc1nc(-c2ccc3c(N)n[nH]c3c2)cc(N2C[C@@H](C(=O)NC3CCCCC3)OC[C@H]2C)n1` [GSK2375584], the “%Inh” value came to 18%.

As for `O=C(Nc1n[nH]c2nc(-c3ccco3)c(Br)cc12)C1CCN(Cc2ccccc2)C1.O=C(O)[C@H](O)[C@@H](O)C(=O)O` (stereo not shown) [SB-742034], the “%Inh” value worked out at 0%. The result for `COc1ccc(Nc2nccc(NCCNC(=O)Nc3cc(C)ccc3C)n2)cc1` [GSK1379899] reads 2%; that for `CC(C)c1cc(-c2ccc3c(N)n[nH]c3c2)nc(N)n1` [GSK2250882], 0%; that for `O=C(Nc1n[nH]c2nc(-c3cccs3)c(Br)cc12)C1CCCC1` [SB-743341], 0%. In the case of `O=C1NC(=O)C(c2ccc(Cl)cc2)=C1Nc1ccc(O)cc1` [SB-340867] it was 11%.

On to `COc1ccc(Nc2nccc(N3CCC(NC(=O)C(C)c4ccc(Cl)cc4)CC3)n2)cc1` (stereo not shown) [GSK1379812], for which the “%Inh” value is 8%. The result for `CC(C)c1ccc(O)cc1Nc1ccnc2ccc(C(F)(F)F)cc12` [GW482059] reads 0%; that for `CCn1c(-c2c(N)noc2C)nc2cnccc21` [SB-737856], 21%. In the case of `COc1ccc(Nc2nccc(N3CCC(NC(=O)C(C)c4ccc(Cl)cc4)C3)n2)cc1` (stereo not shown) [GSK1379735] it was 14%; in that of `O=c1cc(N2CCOCC2)nc2n(Cc3cccc(Cl)c3Cl)c3ccccc3n12` [GSK2299009], 0%; in that of `CC(=O)c1c(C)c2cnc(Nc3ccn(C)n3)nc2n(C2CCCC2)c1=O`, 16%. In the case of `Cc1nccc(-c2c(-c3ccc(F)cc3)ncn2CCCN2CCOCC2)n1.Cl` [SB-282975] it was 5%. Regarding `COc1ccc(CSc2nnc(-c3ccc4c(c3)CCO4)o2)cc1`, the “%Inh” value amounted to 0%. In the case of `Cc1ccc(NC(=O)Nc2ccc(Cl)cc2)cc1-c1ccc(C(=O)Nc2ccncc2)cc1` [GSK1398472] it was 15%.
